Data as given in ChEMBL document CHEMBL3988442, “University of Dundee, Small-Polar-MMV Screening Library” (2021).
Among all 48,000 compounds or so, about 13,000 (27%) showed an effect of 50% or more. Some of the results follow.

system: Wolbachia pipientis; assay: Anti-Wolbachia Cell-Based Screen; assay type: functional; set-up: scale not given: in the data most compounds retested in dose-response had high values; conditions: 5 µM

Row | SMILES | Percent Effect
1 | CC(C)Cc1cc(C(=O)N2CCCC(n3cncn3)C2)[nH]n1 (stereo not given) | 6%
2 | CCc1nnc(CN(CC)C(=O)C(C)n2ccnc2C(C)C)o1 (stereo not given) | 83.87%
3 | O=C1N(CCO)CCCC12CCN(Cc1noc(C3CCCC3)n1)C2 (stereo not given) | -14.7%
4 | Cc1noc(C(C)C)c1C(=O)NCC1CCN(c2ccccc2)C1 (stereo not given) | -7.701%
5 | Cc1cc(CNC(=O)NCCOc2ccc(F)c(F)c2)on1 | -11.19%
6 | COc1cc(C2C3=C(COC3=O)Nc3[nH]nc(C)c32)cc(Br)c1O (stereo not given) | 6.444%
7 | CNC(=O)C1(CCCc2ccccn2)CCN1Cc1coc(C)n1 (stereo not given) | 87.23%
8 | Cn1c(-c2ccccc2Cl)nc2cc(C(=O)NC(CO)CO)cnc21 | -7.352%
9 | N#Cc1cn(CCCN2CCc3ccccc32)c(=O)[nH]c1=O | 7.257%
10 | Cn1nccc1C(=O)N1CCN(C(=O)C2CCC2)[C@@H]2CS(=O)(=O)C[C@@H]21 | -1.449%
11 | OCc1csc(N2CCCN(Cc3ccc(F)cc3)CC2)n1 | 11.91%
12 | CC(C)C[C@@H]1N[C@H](C(=O)NC(C)C)Cc2c[nH]c3cccc1c23 | -15.72%
13 | c1ccc(Cn2ccnc2CN2CCCC2c2noc(C3CC3)n2)cc1 (stereo not given) | 9.89%
14 | CCOc1ccc(Cl)c(C(=O)N2CCN(c3ncccn3)CC2)n1 | 79.36%
15 | COc1ncc(-c2nccn2CCN(C)C)cn1 | -13.85%
16 | COCCN1CC[C@@H](O)[C@@H]1Cc1ccccc1.O=C(O)C(F)(F)F | 8.923%
17 | Cc1nc(O)cc(C2CCCN2CCO)n1 (stereo not given) | 112.5%
18 | CCOCCN1CCN(CC(=O)N2CCCC2)CC1C (stereo not given) | -3.155%
19 | O=C(Cn1cccnc1=O)NC(Cc1ccsc1)c1cccnc1 (stereo not given) | 105%
20 | CC(C#N)CSc1ccccc1NCC(=O)NC1CCCCC1 (stereo not given) | -11.09%
21 | COc1ccnc(N2CCN(C(=O)c3csc(C(C)C)n3)CC2)n1 | -5.502%
22 | Cc1nsc(NC2CCOC3(CCCCC3)C2)n1 (stereo not given) | -0.6251%

Row | SMILES | Percent Effect
23 | CC(C)CNC(=O)c1cccc(Oc2ccc3nncn3n2)c1 | 96.36%
24 | CC(C)Cn1cnnc1C1CCCN1C(=O)c1cc2ccccn2c1 (stereo not given) | -13.41%
25 | CC(C)[C@H](NS(C)(=O)=O)C(=O)NCc1cc(-c2cccc(Cl)c2)nn1C | 123.3%
26 | CCOc1ccccc1C(=O)N1CCCC(O)(CN(C)C)C1 (stereo not given) | 8.806%
27 | Clc1ccc(OCCc2cc(C3CCN(c4ncccn4)C3)n[nH]2)cc1 (stereo not given) | 119.6%
28 | O=C(CN(Cc1cccs1)C1CCS(=O)(=O)C1)NC1CCCCC1 (stereo not given) | 14.98%
29 | O=C([C@H]1COC[C@H]2CN(C3CCCC3)C[C@H]21)N1CCOCC1 | -18.92%
30 | CC(C)=CCN1CC2(CCN(C(=O)CCn3ccnc3C)CC2)CC1=O | 86.66%
31 | Cc1noc([C@@]23CCO[C@@H]2CCN(C(=O)CN(C)C)C3)n1 | 5.284%
32 | Fc1cc(Oc2ccc(C(F)(F)F)cn2)cc(F)c1CN1CCCC1 | -0.6803%
33 | CCN1C[C@@H](C(=O)O)[C@H](c2cccc(OC)c2)C1 | 8.176%
34 | Fc1cccc2[nH]c(CN3CCc4cncnc4C3)nc12 | 8.027%
35 | O=C(C1CC1)N1CCCN(c2ncnc3c2CCNCC3)CC1 | -5.367%
36 | COCc1c(C(=O)NC2CCCC2)nnn1-c1ccc(C)cc1 | -4.164%
37 | CN(C)CCNc1cc(-c2ncccc2Cl)c2cc[nH]c2n1 | -5.947%
38 | CCC[C@H]1CN(C2CCOCC2)C[C@@H]1NC(=O)CCn1ccnc1C | 0.5076%
39 | Cc1cnn(CC2CCCN2Cc2cc(=O)n3ccccc3n2)c1 (stereo not given) | 2.976%
40 | O=C(N[C@@H]1CC[C@@H](N2CCCC2)[C@@H]1O)c1cc2cccc(F)c2[nH]1 | 98.49%
41 | CC(NC(=O)c1cnccn1)c1nnc2ccccn12 (stereo not given) | -8.378%
42 | CCCC(=O)Nc1cc2c(cc1OC)NC(=O)CC2c1ccc(CC)o1 (stereo not given) | 133.6%
43 | CCCn1ncc(CN(Cc2ccsc2)Cc2ccco2)c1C | -9.54%
44 | O=C(CN1CCCS1(=O)=O)NCCOc1ccc2c(c1)CCC2 | -4.434%

Row | SMILES | Percent Effect
45 | Cc1cc(C(=O)N[C@H](C)c2onc(C)c2C(=O)O)c(C)o1.Cl | -8.572%
46 | Cc1nc(N2CCC3(CCCN(CC4CC4)C3=O)C2)c2sccc2n1 (stereo not given) | -31.46%
47 | CCN(CC)S(=O)(=O)N1CCCC(c2cccc(C(=O)O)c2)C1 (stereo not given) | 14.6%
48 | Cc1nc[nH]c1CN1C[C@@H]2CC[C@H](C1)N(C(=O)CCc1cnn(C)c1)C2 | -6.684%
49 | COc1cc(Nc2c(C#N)c(=O)n(C)c(=O)n2C)cc(OC)c1 | 0.2169%
50 | CCCC(=O)N1Cc2ccccc2CC2(CCN(C)C2)C1 (stereo not given) | 117.7%
51 | N#Cc1ccc(N2CCN(c3cnccn3)CC2)cc1C(F)(F)F | -11.21%
52 | Cc1ccc(CN2CCC3(CC2)CC(NC(=O)c2ccccn2)CO3)o1 (stereo not given) | -7.485%
53 | Cc1cc(N2CCOCC2)ccc1NC(C)c1nc(C(C)C)no1 (stereo not given) | 89%
54 | Clc1cc(NCc2nccs2)nc2[nH]ccc12 | 109.6%
55 | Cn1cc(N2CCC(Nc3ccc4nccnc4n3)C2=O)cn1 (stereo not given) | -8.237%
56 | Nc1ccnc(C(=O)N2CCCC3(CCC(=O)N(C4CCCC4)C3)C2)c1 (stereo not given) | 1.558%
57 | CCOCCOC(C)C(=O)Nc1ccc2[nH]c(C)cc2c1 (stereo not given) | 4.03%
58 | CC(NCCCC#N)c1ccc(-c2ccncc2)cc1 (stereo not given) | -12.76%
59 | COCCN(Cc1ccoc1)C(=O)c1ccc(Cl)s1 | 106%
60 | CC(NC(=O)NCC1(c2ccc(F)cc2)CCCC1)c1nncn1C (stereo not given) | 121.9%
61 | Cc1ncc(CC(=O)N2CCC3(CCC(=O)N(C4CC4)C3)CC2)c(=O)[nH]1 | 3.916%
62 | COc1cc(-c2cnnc(NCC3CC3)n2)cc(OC)c1OC | 22.6%
63 | COc1cc(CN(C)C(C)c2ccccn2)cc2c1OCO2 (stereo not given) | -21.63%
64 | Cc1ccc(C(=O)Nc2nnc(C3CC3)s2)c(-n2cnnn2)c1C | 95.77%
65 | CC(C)[C@H]1CN(c2ccncc2)C[C@@H]1NS(=O)(=O)N(C)C | 113.1%
